Structures are written as SMILES.

Our source for the inhibition values is ChEMBL document CHEMBL1961873, “Compounds: GSK PKIS; Assays: Nanosyn kinase panel” (2012).

The target of test [1] is Sphingosine kinase 1 (Homo sapiens) (UniProt Q9NYA1). The following applies: at 1 µM.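 Also: mean SPHK1 inhibition value reported from the GSK PKIS kinase panel screen.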
The target of test [2] is T1, Sphingosine kinase 2 (Homo sapiens) (UniProt Q9NRA0).
T1 sequence (whole entry): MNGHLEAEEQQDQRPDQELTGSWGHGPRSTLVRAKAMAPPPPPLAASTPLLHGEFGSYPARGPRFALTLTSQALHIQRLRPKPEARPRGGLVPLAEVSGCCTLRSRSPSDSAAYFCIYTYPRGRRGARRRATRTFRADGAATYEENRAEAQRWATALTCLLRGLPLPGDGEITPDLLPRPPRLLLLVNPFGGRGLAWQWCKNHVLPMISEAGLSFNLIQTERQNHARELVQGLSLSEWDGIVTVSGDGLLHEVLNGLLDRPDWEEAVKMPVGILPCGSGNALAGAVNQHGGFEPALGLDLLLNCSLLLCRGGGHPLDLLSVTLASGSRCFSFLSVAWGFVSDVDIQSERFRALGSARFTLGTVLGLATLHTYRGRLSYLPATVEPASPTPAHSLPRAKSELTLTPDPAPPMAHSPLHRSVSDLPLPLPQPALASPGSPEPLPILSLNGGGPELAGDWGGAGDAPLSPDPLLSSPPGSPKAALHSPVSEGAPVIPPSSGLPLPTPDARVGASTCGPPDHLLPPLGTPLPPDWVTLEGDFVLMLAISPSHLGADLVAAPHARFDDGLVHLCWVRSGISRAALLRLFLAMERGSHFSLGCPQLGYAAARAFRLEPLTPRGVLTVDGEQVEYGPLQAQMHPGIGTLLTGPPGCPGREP
The following applies: at 0.1 µM.

Test [3] has as its target T1, Sphingosine kinase 2 (Homo sapiens). Particulars: at 1 µM.
The target of test [4] is Casein kinase II subunit alpha (Homo sapiens) (UniProt P68400). Particulars: at 0.1 µM.
Chain of Casein kinase II subunit alpha (Homo sapiens) (P68400 whole entry, looked up): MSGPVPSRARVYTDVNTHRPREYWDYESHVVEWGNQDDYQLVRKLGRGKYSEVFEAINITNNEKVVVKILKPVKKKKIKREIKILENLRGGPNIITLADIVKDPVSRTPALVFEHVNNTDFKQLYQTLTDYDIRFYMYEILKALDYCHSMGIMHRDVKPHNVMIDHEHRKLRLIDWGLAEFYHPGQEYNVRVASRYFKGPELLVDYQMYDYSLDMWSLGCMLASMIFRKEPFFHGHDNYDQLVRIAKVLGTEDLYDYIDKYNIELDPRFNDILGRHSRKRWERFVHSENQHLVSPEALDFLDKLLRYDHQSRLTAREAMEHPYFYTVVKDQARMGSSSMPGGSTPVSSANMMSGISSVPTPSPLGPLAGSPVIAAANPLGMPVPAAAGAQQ
Test [5] has the same target. The following applies: at 1 µM.
Test [6] concerns the target T2, Inhibitor of nuclear factor kappa-B kinase subunit alpha (Homo sapiens) (UniProt O15111).
T2 sequence (whole entry): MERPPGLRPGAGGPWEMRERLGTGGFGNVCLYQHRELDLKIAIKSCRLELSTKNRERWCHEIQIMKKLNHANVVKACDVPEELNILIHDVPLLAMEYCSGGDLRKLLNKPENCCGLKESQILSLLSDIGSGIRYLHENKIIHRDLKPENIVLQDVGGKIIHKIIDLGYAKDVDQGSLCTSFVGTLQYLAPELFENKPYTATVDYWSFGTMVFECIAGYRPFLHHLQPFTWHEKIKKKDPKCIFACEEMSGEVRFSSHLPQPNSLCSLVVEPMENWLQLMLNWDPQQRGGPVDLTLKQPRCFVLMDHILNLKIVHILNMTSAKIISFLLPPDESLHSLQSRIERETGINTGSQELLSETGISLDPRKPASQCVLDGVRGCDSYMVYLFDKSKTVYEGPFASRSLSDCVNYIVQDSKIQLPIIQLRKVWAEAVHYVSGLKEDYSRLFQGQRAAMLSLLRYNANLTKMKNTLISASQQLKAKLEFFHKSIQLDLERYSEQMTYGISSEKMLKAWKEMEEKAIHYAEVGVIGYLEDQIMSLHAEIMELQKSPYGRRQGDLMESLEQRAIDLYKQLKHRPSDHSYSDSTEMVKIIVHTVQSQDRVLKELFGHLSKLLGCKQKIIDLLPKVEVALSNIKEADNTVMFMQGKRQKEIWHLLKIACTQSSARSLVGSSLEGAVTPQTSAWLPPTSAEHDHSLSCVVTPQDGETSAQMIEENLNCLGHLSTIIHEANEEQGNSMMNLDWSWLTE
Particulars: at 0.1 µM.

For test [7], the target named is T2, Inhibitor of nuclear factor kappa-B kinase subunit alpha (Homo sapiens). Particulars: at 1 µM.
The target of test [8] is T3, Inhibitor of nuclear factor kappa-B kinase subunit beta (Homo sapiens) (UniProt O14920).
T3 sequence (whole entry): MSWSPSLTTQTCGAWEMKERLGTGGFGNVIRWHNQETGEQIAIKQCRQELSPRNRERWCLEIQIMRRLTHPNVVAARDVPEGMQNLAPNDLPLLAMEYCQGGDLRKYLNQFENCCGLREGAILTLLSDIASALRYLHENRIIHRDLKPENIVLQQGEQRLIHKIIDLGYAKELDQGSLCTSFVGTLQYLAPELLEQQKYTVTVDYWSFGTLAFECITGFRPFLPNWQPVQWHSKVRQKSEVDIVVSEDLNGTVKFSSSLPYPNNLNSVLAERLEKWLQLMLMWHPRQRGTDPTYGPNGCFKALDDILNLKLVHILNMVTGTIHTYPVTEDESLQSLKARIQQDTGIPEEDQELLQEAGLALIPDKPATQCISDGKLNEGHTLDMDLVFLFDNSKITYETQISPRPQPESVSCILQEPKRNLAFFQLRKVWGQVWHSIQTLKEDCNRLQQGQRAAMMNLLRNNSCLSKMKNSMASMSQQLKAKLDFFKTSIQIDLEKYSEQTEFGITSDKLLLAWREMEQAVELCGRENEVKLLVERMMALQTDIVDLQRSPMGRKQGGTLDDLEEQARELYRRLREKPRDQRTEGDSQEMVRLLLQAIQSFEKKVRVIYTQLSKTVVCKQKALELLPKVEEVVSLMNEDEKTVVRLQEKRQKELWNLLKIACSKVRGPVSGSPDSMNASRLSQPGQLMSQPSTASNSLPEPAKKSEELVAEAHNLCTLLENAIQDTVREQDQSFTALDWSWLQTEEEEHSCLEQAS
The following applies: at 0.1 µM.

Test [9] has as its target T3, Inhibitor of nuclear factor kappa-B kinase subunit beta (Homo sapiens). Particulars: at 1 µM.
For test [10], the target named is T4, Inhibitor of nuclear factor kappa-B kinase subunit epsilon (Homo sapiens) (UniProt Q14164).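 Also: mean inhibition of IKKε reported, from the GSK PKIS dataset.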
T4 sequence (whole entry): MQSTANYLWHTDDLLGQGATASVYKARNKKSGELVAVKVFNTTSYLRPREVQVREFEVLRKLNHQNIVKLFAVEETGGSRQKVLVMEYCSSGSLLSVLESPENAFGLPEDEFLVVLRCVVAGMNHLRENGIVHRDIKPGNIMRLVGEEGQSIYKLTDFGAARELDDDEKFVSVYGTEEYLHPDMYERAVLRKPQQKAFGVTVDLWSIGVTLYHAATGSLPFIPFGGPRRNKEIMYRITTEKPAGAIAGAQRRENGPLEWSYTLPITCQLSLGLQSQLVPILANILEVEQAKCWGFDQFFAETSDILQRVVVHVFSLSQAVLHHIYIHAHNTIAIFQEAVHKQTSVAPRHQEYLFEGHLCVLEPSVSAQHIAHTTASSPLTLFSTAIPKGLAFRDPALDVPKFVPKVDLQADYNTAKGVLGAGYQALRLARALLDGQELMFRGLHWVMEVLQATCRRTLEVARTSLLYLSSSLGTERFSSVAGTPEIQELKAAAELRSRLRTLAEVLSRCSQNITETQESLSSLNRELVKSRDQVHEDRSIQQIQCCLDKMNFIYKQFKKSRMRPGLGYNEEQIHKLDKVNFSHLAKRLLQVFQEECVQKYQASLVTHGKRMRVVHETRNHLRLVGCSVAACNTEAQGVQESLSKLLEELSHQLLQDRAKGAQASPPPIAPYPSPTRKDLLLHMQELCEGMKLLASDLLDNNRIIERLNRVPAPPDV
The following applies: at 0.1 µM.

Chain of Sphingosine kinase 1 (Homo sapiens) (Q9NYA1 whole entry): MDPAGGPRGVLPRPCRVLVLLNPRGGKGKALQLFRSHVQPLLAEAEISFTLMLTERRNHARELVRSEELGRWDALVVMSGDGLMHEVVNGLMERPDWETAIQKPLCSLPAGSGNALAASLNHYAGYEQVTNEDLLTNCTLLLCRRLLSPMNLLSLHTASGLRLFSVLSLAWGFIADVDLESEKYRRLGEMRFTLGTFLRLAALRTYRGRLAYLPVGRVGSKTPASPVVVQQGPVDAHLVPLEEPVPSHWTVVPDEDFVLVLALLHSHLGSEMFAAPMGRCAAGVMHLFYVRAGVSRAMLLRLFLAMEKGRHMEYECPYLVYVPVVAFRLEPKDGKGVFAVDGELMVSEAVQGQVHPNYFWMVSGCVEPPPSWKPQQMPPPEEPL

For `COc1cc(C=NNc2ncnc3c2cnn3-c2ccccc2)ccc1O`, the inhibition in [1] is -3.84%; in [2], -0.52%; in [3], -2.55%; in test [4] it was 9.38%; in [5] it was 41.6%; in test [6], 10.6%. The inhibition is -1.27% in [7], 3.33% in [8], -0.52% in test [9] and 3.38% in test [10].
As for `Cc1cccc(-c2n[nH]cc2-c2ccc3ncccc3n2)n1`, the inhibition is -1.51% in [1]; 0.61% in [2]; 0.2% in test [3]; 1.46% in test [4]; 4.82% in test [5]; 2.07% in [6]. The inhibition in test [7] came to 5.93%; in [8], 0.87%; in test [9], 0.63%; in test [10], 0.62%.
`COc1ccc(-c2ccncc2)cc1C(N)=O`: the inhibition in [1] was -0.74%; in test [2] it was 0.88%; in test [3] it was -0.67%; in test [5] it was 4.44%; in test [6] it was 2.55%; in test [7] it was 9.39%. The inhibition in [8] amounted to 4.74%; in test [9], 7.06%; in test [10], 5.87%.
Turning to `Nc1nc(-c2ccccn2)c(-c2ccc3ncccc3n2)s1`, the inhibition was -3.49% in [1]; -0.63% in [2]; -3.19% in test [3]; 2.62% in test [4]; 10.1% in [5]; 4.74% in test [6]. The inhibition came out at 9.42% in test [7], 4.18% in test [8], 4.54% in test [9] and 3.83% in test [10].
With `CCCN1CCC(Oc2cc(Nc3nc(Nc4cccc(F)c4C(N)=O)c4cc[nH]c4n3)c(OC)cc2Cl)CC1`, the inhibition in test [1] is 0.63%; in test [2] it was -0.36%; in test [3], 0.09%; in test [4], 0.96%; in [5], 7.7%; in test [6], -0.06%. The inhibition in [7] was -9.18%; in test [8], -1.77%; in test [9], -4.88%; in test [10], -2.26%.
On to `COc1cc2ncn(-c3cc(OCc4ccccc4Cl)c(C(N)=O)s3)c2cc1OC`, for which the inhibition is -2.81% in [1]; 5.21% in test [2]; -4.96% in test [3]; 2.2% in [4]; 9.54% in test [5]; -1.84% in test [6]. The inhibition in test [7] turned out to be 5.14%; in [8], 1.96%; in test [9], 1.01%; in test [10], 0.65%.
Take `CC(C)=Cc1cccc2c1/C(=N/Nc1ccc(S(N)(=O)=O)cc1)C(=O)N2`: the inhibition worked out at 3.96% in [1]; 0.66% in test [2]; 0.76% in [3]; 1.84% in test [4]; 10.6% in [5]; 3.49% in test [6]. Besides, the inhibition in test [7] is 3%; in [8], 1.01%; in test [9], 2.88%; in [10] it was 5.72%.
`CCn1c(-c2nonc2N)nc2cncc(C(=O)N3CCNCC3)c21`: the inhibition was -1.31% in test [1]; 2.81% in test [2]; 0.77% in test [3]; 4.04% in test [4]; 2.82% in test [5]; 1.05% in test [6]. For the same compound, the inhibition stood at 5.47% in test [7], 6.46% in test [8], 8.59% in test [9] and 12.2% in test [10].
As for `CS(=O)(=O)CCNCc1nc(-c2ccc3ncnc(Nc4ccc(F)c(Cl)c4)c3c2)cs1`, the inhibition in [1] was 0.42%; in test [2], 0.49%; in [3] it was -0.93%; in [4], 1.14%; in [5] it was 5.94%; in [6] it was -4.65%. Besides, the inhibition in test [7] is -4.39%; in [8], -0.32%; in test [9], 1.99%; in test [10], 1.53%.
